Screening results: PubChem BioAssay, National Center for Advancing Translational Sciences (NCATS)
Shown are actives, neighbours in structure and some others; about 9.2% of the full set was active somewhere.
ELG1 DNA repair = blocks ELG1-dependent DNA repair in HEK293T cells | HEK293T ELG1-luciferase reporter, luminescence, 16 h; DNA damage induced by 5-fluorouridine | Potency, µM (top dose mostly 46.1 µM), inactives show at the highest dose activity change, negative = inhibition, most hits filed as inhibitors | 330,000 tested, 2.3% active | AID 504467; note: % is set by controls: 0 for no effect and ±100 for the full control effect; nearly all actives have a fitted effect of over 55% in size
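Reporter activity after DNA damage by 5-fluorouridine is monitored. Compound-treated cells incubate 16 hr at 37 °C, then ONE-Glo is added for 30 min before luminescence reading.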
Rab9 prom act = activators of Rab9 promoter | 320,000 tested, 2.8% active | Huh7 Rab9 promoter-luciferase reporter, luminescence, 24 h | Potency, µM (doses to about 9.22 µM), inactives show at the top dose activation, negative = inhibition, hits mostly activators; note: % of control where 0% means no effect; nearly all actives have a fitted effect of over 60% in size
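Luciferase signal after 10 min detection reagent at ambient indicates Rab9 promoter upregulation; stably transfected Huh7 cells were treated 24 h with compound in DMSO at 37 °C, 5% CO2.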
NPC1 prom act = activators of NPC1 promoter; Huh7 NPC1 promoter luciferase reporter, 24 h; Potency, µM (titrated, usually from 9.22 µM), inactives show top-dose activation, hits mostly activators; 320,000 tested, 2.4% active; AID 485313; note: % of control where 0% means no effect; nearly all actives have a fitted effect of over 60% in size
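Readout is luciferase luminescence, reflecting NPC1 promoter activation in stably transfected Huh7 cells after 24 h compound exposure at 37 °C in reduced-serum medium with 10% FBS.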
ELG1 genotox = genotoxicity induction in ELG1-luciferase HEK293T cells | HEK293T ELG1-luciferase reporter, luminescence, 16 h | 330,000 tested, 1.3% active | Potency, µM (doses to about 46 µM), for the others: at the highest dose activity change, positive = activation, usual class: activators; note: % of control where 0% means no effect; nearly all actives have a fitted effect of over 60% in size
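HEK293T cells expressing luciferase-tagged ELG1 were treated with compound or DMSO for 16 hr at 37°C. Luciferase activity was then read after 30 min with ONE-Glo at room temperature; rising signal flags genetic stress.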
SMN2 splice up = SMN2 splice variant enhancement | HEK293 SMN2-luciferase splicing reporter, luminescence, 30-36 h | 210,000 tested, 2.8% active | Potency, µM (top dose mostly 46.1 µM), for the others: at the highest dose activity change, positive = activation, actives largely listed as activators; note: % of control where 0% means no effect; nearly all actives have a fitted effect of over 55% in size
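qHTS luciferase splicing reporter: luminescence rises when SMN2 exon 7 is included in transfected HEK293 cells. Compound exposure lasted 30-36 h at 37C, with 4.5 mM final sodium butyrate as control, followed by a ONE-Glo read.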
FLuc modulator = firefly luciferase modulation, counter-screen for miR-21 project. P08659. purified FLuc, Km substrates, luminescence inhibition. Potency, µM (highest dose often 57.5 µM), for inactives: top-dose activity change, negative = inhibition, most hits filed as inhibitors. 360,000 tested, 6.9% active;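 note: plate controls were vehicle for no effect and reference inhibitor for full effect; nearly all actives have a fitted effect of over 55% in size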
Target sequence (P08659 whole entry, looked up): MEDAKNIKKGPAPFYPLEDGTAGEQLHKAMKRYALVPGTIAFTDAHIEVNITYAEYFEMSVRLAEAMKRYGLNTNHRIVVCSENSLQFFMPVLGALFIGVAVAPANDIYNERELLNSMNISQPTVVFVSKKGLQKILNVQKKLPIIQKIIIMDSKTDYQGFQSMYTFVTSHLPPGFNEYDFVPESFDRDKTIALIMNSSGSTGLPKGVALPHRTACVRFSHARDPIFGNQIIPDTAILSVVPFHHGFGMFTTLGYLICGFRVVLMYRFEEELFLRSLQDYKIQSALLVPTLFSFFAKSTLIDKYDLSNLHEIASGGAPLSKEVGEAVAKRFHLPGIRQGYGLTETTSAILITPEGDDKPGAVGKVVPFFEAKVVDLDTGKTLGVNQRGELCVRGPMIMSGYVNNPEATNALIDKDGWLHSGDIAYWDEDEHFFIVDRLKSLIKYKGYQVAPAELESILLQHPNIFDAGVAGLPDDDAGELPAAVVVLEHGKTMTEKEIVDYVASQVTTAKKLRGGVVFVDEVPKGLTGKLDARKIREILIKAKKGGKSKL
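Biochemical qHTS of compounds, final roughly 60 µM downward over six points, against 10 nM purified firefly luciferase using Km concentrations of substrates (10 uM D-luciferin, 10 uM ATP) in Tris acetate pH 7.5 buffer; luminescence output.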
Active calls of the source: *; ? = inconclusive; nt = no result shown; [ ] = dose if it differs, or a comment. Calls come from the whole dose curve; as a rule, active = well fitted curve in the direction sought with a large enough effect; inconclusive = small, poorly fitted or top-dose-only effect, or another doubt; inactive = no such curve, though single readings can be large; an effect the other way counts as inactive or inconclusive. Potency is the fitted concentration of half-maximal effect.

SMILES	ELG1 DNA repair	Rab9 prom act	NPC1 prom act	ELG1 genotox	SMN2 splice up	FLuc modulator
CC(C)(C)C(=O)Cn1ncc(N2CCCC2)c(Br)c1=O	?	3.98µM*	?	?	23.6%	?
CCn1c(CC(=O)Nc2ccc(F)cc2)nnc1SCC(=O)Nc1nncs1	-11.0%	-2.8%	-1.6%	-0.8%	nt	0.4%
Cc1ccc2nc(NC(=O)C3CC3C)sc2c1 (centres undefined)	?	?	1.12µM*	13.4%	nt	5.36µM*
c1ccc(-c2csc(Nc3nc(N4CCOCC4)nc(N4CCOCC4)n3)n2)cc1	5.8µM*	-9.0%	-5.0%	0.9%	-13.8%	3.3%
CCOC(=O)c1c(S(=O)(=O)N2CCC(C(=O)N3CCN(c4cc(C)ccc4C)CC3)CC2)c(C)n(C)c1C	nt	nt	nt	nt	nt	-8.5%
CC(C)(C)c1csc(NC(=O)c2ccccc2O)n1	?	?	?	-3.4%	nt	0.536µM*
O=C(C1CCCCC1)N1CCN(c2ccnc3cc(Cl)ccc23)CC1	11.6µM*	-14.7%	-6.3%	-8.9%	nt	-2.4%
COc1ccc(/C=N/NS(C)(=O)=O)c(OC)c1	0.7%	-3.0%	-7.5%	-2.7%	-4.9%	4.6%
CCOC(=O)c1c(C2CC2)csc1NC(=O)COC(=O)c1cc(OC)c(OC)cc1[N+](=O)[O-]	13µM*	-1.5%	0.2%	-0.9%	-8.7%[1.84 µM]	3.2%
O=C(COC(=O)c1ccccc1Br)NC1CCCCCCC1	0.0%	nt	nt	-0.6%	nt	nt
CC(=O)Nc1cccc(-c2csc(NCc3ccco3)n2)c1	6.1%	0.9%	8.4%	?	?	16.9µM*
COc1cccc(NC(=O)c2oc3ccccc3c2NC(=O)COc2ccccc2C)c1	nt	nt	nt	nt	15.5%	-13.7%
COCC(C)NC(=O)c1cc(S(=O)(=O)N2CCCCC2)ccc1N1CCOCC1 (centres undefined)	6.7%	0.7%	0.0%	1.8%	nt	-3.2%
CNS(=O)(=O)c1cccc(C(=O)OCCCOC(=O)c2cccc(S(=O)(=O)NC)c2)c1	13.9%	3.8%	0.9%	0.0%	nt	6.7%
O=[N+]([O-])/C=C\c1ccc(N2CCCC2)c(F)c1	?	26.8%	15.8%	-9.1%	5.62µM*	?
COc1cc(/C=N/NC(=O)c2cc(-c3ccccc3OC(C)C)nc3ccccc23)ccc1O	?	-0.2%	-1.1%	-6.8%	?	-3.4%
COc1ccc(NC(=O)Cn2c(=O)n(Cc3ccccc3Cl)c(=O)c3cc(OC)c(OC)cc32)cc1	nt	nt	nt	nt	1.4%	1.6%
COc1ccc(/C=C/C(=O)c2ccc[nH]2)cc1OC	?	3.16µM*	?	20.6µM*	?	12µM*
COCCCNC(=O)CCC(=O)Nc1ccc2nc(N3CCOCC3)cc(C)c2c1	?	?	2.2%	7.5%	?	?
CCn1nc(C(=O)OCC(=O)Nc2nc(-c3ccc(OC)cc3)cs2)c2ccccc2c1=O	?	?	?	?	10µM*	?
CCC(CC)N1CCN(C(=O)c2cccc(Cl)c2)CC1	2.3%	1.3%	-0.6%	0.6%	nt	-1.2%
COc1ccc(C(=O)Nc2ccccc2C(=O)O)cc1Cl	?	3.55µM*	?	?	-2.1%[1.84 µM]	5.36µM*
Cc1cccc2cc(CN(CC3CCCO3)C(=O)c3ccncc3)c(=O)[nH]c12 (centres undefined)	-2.0%	-3.3%	-4.4%	1.2%	6.6%	-0.6%
O=C(c1ccc(-c2nc3ccccc3s2)s1)N1CCOCC1	?	?	0.0891µM*	?	nt	0.379µM*
CC(=O)NC12CC3CC(C1)CC(C(=O)Nc1nc4ccc(F)cc4s1)(C3)C2	-20.5%	?	?	-0.8%	nt	13.5µM*
SMILES	ELG1 DNA repair	Rab9 prom act	NPC1 prom act	ELG1 genotox	SMN2 splice up	FLuc modulator
O=C(/C=C/c1cccc(F)c1)Nc1cc(S(=O)(=O)N2CCOCC2)ccc1Cl	25.9µM*	nt	nt	-7.3%	nt	nt
COc1cc(/C=N/n2c(-c3ccccc3)n[nH]c2=S)cc(OC)c1OC	4.11µM*	-3.3%	1.5%	3.8%	nt	3.0%
O=C(c1ccc(-c2nnc(-c3ccccc3)o2)cc1)N1CCCCCC1	?	0.562µM*	1.41µM*	?	nt	4.78µM*
O=C(NC1CCCCC1)c1cc2cc(Br)ccc2o1	?	?	3.16µM*	?	nt	4.78µM*
COCCn1c(-c2ccccc2)nc2oc3ccccc3c(=O)c2c1=O	14.4%	4.2%	-3.7%	-0.9%	-1.9%	3.3%
CCOc1ccc(-c2nonc2NC(=O)c2oc3ccc(Cl)cc3c2C)cc1	nt	nt	nt	nt	-1.6%	?
Nc1ccc(Oc2ccc3nc(-c4ccccc4)c(-c4ccccc4)nc3c2)cc1	2.8%	12.5%	16.4%	-0.7%	-11.8%	-14.8%
O=C1CCC(C(=O)N2CCSCC2)CN1CCc1ccccc1 (centres undefined)	?	6.6%	1.6%	-7.8%	nt	1.4%
O=C(CCC(=O)c1cccs1)NCC(c1ccc(F)cc1)N1CCOCC1 (centres undefined)	7.7%	3.0%	-1.5%	1.4%	nt	-0.1%
O=C(COc1ccccc1[N+](=O)[O-])Nc1ccc(Br)cc1	?	3.16µM*	?	?	nt	9.53µM*
O=C(Nc1ccc(Br)c(Cl)c1)c1ccco1	?	3.55µM*	?	20.6µM*	?	21.3µM*
COc1ccc(N2CCN(C(=O)CNC(=O)c3ccccc3Cl)CC2)cc1	-5.4%	-9.9%	-0.3%	-7.0%	nt	2.0%
Cc1ccc(C)c(NC(=O)CSc2nc(=O)n(CCN3CCOCC3)c3c2CCC3)c1	nt	nt	nt	nt	nt	3.9%
CCc1ccccc1NC1=NCC(=O)N1Cc1ccc(OC)cc1	9.8%	9.2%	-2.4%	3.3%	nt	0.7%
CC(=O)c1cc(F)c(N2CCN(C(=O)c3ccco3)CC2)cc1C	17.6%	8.5%	10.3%	18.9%	13.2%	-17.8%
O=C(COC(=O)c1ccc(Br)cc1)NCCc1ccccc1	8.9%	1.4%	-0.4%	-1.7%	5.6%	3.1%
Cn1ccc2cc(-c3ccc4ncnc(NCc5cccnc5)c4c3)ccc21	nt	-1.6%	-3.0%	nt	nt	19µM*
CCCCOc1ccc(CNC(=O)CN2CCSc3ccccc32)cc1	nt	nt	nt	nt	nt	-18.4%
O=C(NCC1COc2ccccc2O1)C1CCCN(S(=O)(=O)c2cccc3cccnc23)C1 (centres undefined)	14.6µM*	-4.9%	-0.6%	-8.5%	-34.2%	9.9%
COc1ccc(/C=C/C(=O)N(C)C2(C)CCS(=O)(=O)C2)cc1 (centres undefined)	17.3%	-1.0%	-1.8%	0.1%	nt	-4.2%
O=C(c1ccccc1)c1ccc2c(c1)OCCOCCOCCOCCO2	?	-3.5%	6.6%	-4.4%	nt	-5.1%
